# Assay outcomes (PubChem BioAssay)
# Hits are enriched below; roughly 17% of the tested compounds scored in any of these assays.
# TDP1 block – blocks human tyrosyl-DNA phosphodiesterase 1 | recombinant TDP1, AlphaScreen DNA substrate cleavage | AID 485290 | 350,000 compounds, 0.28% hits | Q9NUW8 | Potency, µM (doses to about 130 µM), without a hit: at the top dose activity change, negative = inhibition, usual class: inhibitors; also: % is scaled to controls: 0 for no effect and ±100 for the full control effect; nearly all actives have a fitted effect of over 40% in size
# Target sequence (Q9NUW8 whole entry, looked up): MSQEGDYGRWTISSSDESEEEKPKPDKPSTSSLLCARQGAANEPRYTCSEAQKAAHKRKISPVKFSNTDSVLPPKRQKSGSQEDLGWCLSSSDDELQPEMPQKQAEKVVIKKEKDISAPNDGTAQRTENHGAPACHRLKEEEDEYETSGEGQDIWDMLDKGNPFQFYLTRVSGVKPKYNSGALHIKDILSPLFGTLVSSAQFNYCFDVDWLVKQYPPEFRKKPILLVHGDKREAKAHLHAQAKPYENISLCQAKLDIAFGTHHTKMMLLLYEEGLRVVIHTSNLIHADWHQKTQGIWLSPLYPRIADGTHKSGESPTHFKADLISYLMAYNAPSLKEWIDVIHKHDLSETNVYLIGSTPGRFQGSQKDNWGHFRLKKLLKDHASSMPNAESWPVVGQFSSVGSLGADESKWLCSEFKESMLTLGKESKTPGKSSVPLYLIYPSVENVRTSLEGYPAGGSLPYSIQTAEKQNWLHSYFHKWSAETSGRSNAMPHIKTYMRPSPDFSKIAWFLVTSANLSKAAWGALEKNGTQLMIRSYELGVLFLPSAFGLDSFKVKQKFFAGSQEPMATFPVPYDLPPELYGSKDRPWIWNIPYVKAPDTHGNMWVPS
#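 Steps: enzyme plus compound, 15 min RT; add biotin/phosphotyrosine-FITC oligonucleotide (15 nM final), react 5 min; add donor/acceptor beads (10 ug/ml final), 10 min; read AlphaScreen. Tdp1 at 1 nM final.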
# TDP1 cell CPT – growth inhibition of DT40 Tdp1-/-;hTDP1 cells with camptothecin (screen for TDP1 inhibitors) | chicken DT40 Tdp1-/-;hTDP1 cells + 20 nM CPT, ATP luminescence, 48 h | Potency, µM (titrated, usually from 46.2 µM), without a hit: at the highest dose activity change, negative = growth inhibition, most hits filed as inhibitors | 420,000 compounds, 12% hits | AID 686979; also: % is scaled to controls: 0 for no effect and ±100 for the full control effect; nearly all actives have a fitted effect of over 55% in size
#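 Chicken DT40 Tdp1-/- cells stably complemented with human TDP1 were seeded at 400 cells/well in medium containing 20 nM camptothecin, exposed to pin-transferred compounds, and grown at 37 °C for at least 48 hr. Viability was read as ATP luminescence.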
# ClpP mod – qHTS Assay for Activators of ClpP; 340,000 compounds, 1.9% hits; Potency, µM (top dose mostly 57.5 µM), without a hit: at the top dose activity change, negative = active; purified B. subtilis ClpP, FRET peptide cleavage, 20 min; AID 651965, 2013; ATP-dependent Clp protease proteolytic subunit (Bacillus subtilis (strain 168)), P80244; active = well fitted falling curve with a large enough effect; inconclusive = small, poorly fitted or top-dose-only effect; inactive = no such curve, though single readings can be large or run the other way; also: the source files actives as falling curves though it sought activators and does not explain the sign; nearly all actives have a fitted effect of over 65% in size
#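 Purified B. subtilis ClpP, 10 microg/mL final in Tris/HCl pH8 with KCl, BSA, glycerol and Tween-20, cleaved an Abz/nitrotyrosine-quenched decapeptide. Fluorescence (ex 320, em 430) was read at 0 and 20 min at room temperature. Delta was normalized to 5.8 microM ADEP and DMSO/no-enzyme controls.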
# TDP1 cell noCPT – qHTS for Inhibitors of human tyrosyl-DNA phosphodiesterase 1 (TDP1): qHTS in cells in absence of CPT | DT40 Tdp1-/- hTDP1 cells, no CPT, ATP luminescence, 48 h | Potency, µM (series often up to 46.2 µM), without a hit: at the highest dose activity change, negative = growth inhibition, hits mostly inhibitors | 420,000 compounds, 15% hits | AID 686978, 2013; also: % is scaled to controls: 0 for no effect and ±100 for the full control effect; nearly all actives have a fitted effect of over 55% in size
#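 Compound effects on proliferation are scored in DT40 Tdp1-/-;hTDP1 cells in the absence of CPT. ATP levels (CellTiter-Glo luminescence) are recorded after a ≥48 hr, 37 °C incubation.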
# * hit, by the source's call; ? = inconclusive; · = not tested or not shown; [ ] = another dose, or the depositor's remark. Unless noted, calls follow the shape of the dose curve; as a rule, active = well fitted curve in the direction sought with a large enough effect; inconclusive = small, poorly fitted or top-dose-only effect, or another doubt; inactive = no such curve, though single readings can be large; an effect the other way counts as inactive or inconclusive. Potency is read from the fitted curve at half-maximal effect.
SMILES,TDP1 block,TDP1 cell CPT,ClpP mod,TDP1 cell noCPT
COc1ccc(C(=O)NNC(=S)NC(=O)c2cccc([N+](=O)[O-])c2)cc1,·,?,·,18µM*
Cc1ccc(N(Cc2ccccc2)C(=O)c2ccc(C)c(S(=O)(=O)N3CCOCC3)c2)cc1,2%,?,0%,?
CC(C)n1nc(C(=O)Nc2nc3ccccc3[nH]2)c2ccccc2c1=O,5%,?,·,15µM*
COc1cccc(OC)c1C(=O)OCC(=O)N(c1ccccc1)C1CCCCC1,0%,15µM*,-6%,8.2µM*
CC(C)c1ccc(OCC(=O)Nc2ccc(S(=O)(=O)Nc3ncccn3)cc2)cc1,1%[12.3 µM],6%,-3%,-2%
CC(C)CC1NC(=O)c2cc(Cl)ccc2-n2c1nc1ccc(F)cc1c2=O (stereo not given),0%,·,·,·
Cc1nc(SCc2nc3ccc([N+](=O)[O-])cc3[nH]2)c2oc3ccccc3c2n1,1%,·,·,·
Cc1cccc(C)c1NC(=S)N(c1ccccc1)C(C)C,5%,1%,-2%,16%
O=C(Nc1ccc(C(=O)N2CCOCC2)cc1)c1cc(-c2cccnc2)nc2ccc(Br)cc12,8%,2.3µM*,-2%,2.3µM*
CNC(=O)c1cc2cccc(OC)c2oc1=O,-2%,-7%,-8%,10%
COc1cccc(CC2(CO)CCCN(Cc3ccc(CN4CCCCC4)s3)C2)c1 (stereo not given),-4%,21µM*,3%,?
COc1cc2c(cc1NC(=O)CN(C)Cc1nc3ccccc3c(=O)[nH]1)oc1ccccc12,6%,18µM*,-4%,23µM*
Cc1cc(C(=O)N/N=C/c2ccc(N(C)C)o2)cs1,-7%,23µM*,-1%,16µM*
O=C(/C=C/c1ccc([N+](=O)[O-])s1)N1CCCC1,6%,21µM*,0%,10µM*
CCCc1c(-c2cccc(Br)c2)ncn1Cc1ccccc1OC,·,?,-4%,21µM*
COc1cccc(CC2(CO)CCCN(Cc3cnn(-c4ccccc4)c3)C2)c1 (stereo not given),3%,?,-1%,26µM*
O=C1N(c2ccccc2C(F)(F)F)O[C@@]1(c1ccccc1)C1CCCC1,?,-22%,-3%,0%
CC(=O)NCCNc1nc(NC(C)C)nc2ccsc12,·,5%,-27%,4%
CC(C)Oc1ccc(F)cc1-c1cc(C(=O)Nc2ccc(C(C)(C)C)cc2)[nH]n1,·,6.5µM*,-5%,3.3µM*
CC=CC1=C(C(=O)O)N2C(=O)[C@H](NC(=O)[C@H](N)c3ccc(O)cc3)[C@@H]2SC1,-1%,·,·,·
COc1ccc2[nH]cc(CCNc3cc(-c4ccccc4OC)ncn3)c2c1,·,16µM*,·,?
COc1cccc(CNC(=O)Cc2csc3ccccc23)c1OC,3%,?,-1%,?
COc1ccc(-c2cc(C(=O)OCC(=O)N(C)C)c3ccccc3n2)cc1,-4%,?,?,?
Nc1ccc(NC(=O)NC2CCCCC2)cc1[N+](=O)[O-],3%,-10%,·,-8%
CSc1ccccc1OCc1cc(C(=O)NCc2cccc(C)n2)no1,-3%,-1%,-2%,-7%
SMILES,TDP1 block,TDP1 cell CPT,ClpP mod,TDP1 cell noCPT
CCn1c(=O)n(CC)c2cc(S(=O)(=O)N3CCc4ccccc43)ccc21,3%,13µM*,0%,18µM*
CCOC(=O)C1CCCN(C(=O)CC(C)c2ccccc2)C1 (stereo not given),-11%,-13%,-1%,-1%
CCOC(=O)C1=C(COc2ccc(C)cc2)NC(=O)NC1c1cc(C)ccc1C (stereo not given),0%,23µM*,-7%,12µM*
Cc1cc(Br)ccc1NC(=O)CN(C)C(=O)CSC(=S)N1CCCC1,0%,-22%,3.2µM*,?
CO/N=C(/C(=O)N[C@@H]1C(=O)N2C(C(=O)[O-])=C(C[n+]3ccn4ncccc43)CS[C@H]12)c1nsc(N)n1,·,6%,·,-14%
COc1ccccc1OS(=O)(=O)c1ccc(NC(C)=O)cc1,3%,7%,·,-23%
CC(=O)c1ccc(F)c(-c2cc(C)cc3c2OC(CNC(=O)C(C)n2nc(C)cc2C)C3)c1 (stereo not given),·,0%[9.04 µM],·,-20%
O=C(C1CCCN(S(=O)(=O)c2cccc3nonc23)C1)N1CCN(c2cccc(Cl)c2)CC1 (stereo not given),2%,16µM*,-1%,23µM*
CC(C)c1ccc(C2N3CC4([N+](=O)[O-])CN2CC([N+](=O)[O-])(C3)C4(C)C)cc1 (stereo not given),-2%,8.2µM*,1%,?
O=C(CCc1ccc(O)c(O)c1)NNC(=S)Nc1ccc(Br)cc1Cl,6%,-30%,·,-20%
Cc1ccc(OCCCCn2ccnc2C)c(C)c1,12%,?,-1%,?
COc1ccc(N2C(=O)C3C(c4ccc(C(=O)O)cc4)NC(Cc4ccccc4)(C(=O)O)C3C2=O)c([N+](=O)[O-])c1 (stereo not given),3%,5%,·,19%
CCCCN(CCCNC(=O)C1CCN(S(=O)(=O)N2CCOCC2)CC1)c1ccccc1,1%,13µM*,-2%,13µM*
Cc1oc(C(=O)O)cc1COc1ccc2c3c(c(=O)oc2c1)CCC3,·,1%,28µM*,11%
COC(=O)c1ccc(NC(=O)Cn2ccn3nc(-c4ccc(OC)cc4)cc3c2=O)cc1,-9%,-3%,-8%,-1%
O=Cc1cccc(Oc2ccc([N+](=O)[O-])cc2[N+](=O)[O-])c1,5%,?,2%,7.3µM*
Cc1cc(C)cc(-n2c(SCC(=O)Nc3cccc(F)c3)nc3c([nH]c4ccccc43)c2=O)c1,5%,-28%,44%,?
CC1(C(=O)Nc2cccc(C#N)c2)CCN1C(=O)C/C=C/c1ccccc1 (stereo not given),·,?,1%,?
CC1CCCN(c2nc3c(c(=O)n(C)c(=O)n3C)n2Cc2ccccc2)C1 (stereo not given),4%,?,-5%,23µM*
CCOc1ccc(CNC(=O)CC(C)n2nc(C)cc2C)cc1OC (stereo not given),3%,-7%,-2%,-1%
CC(=O)N1CCc2cc(S(=O)(=O)NC(CC(C)C)C(=O)NCCc3cccc(C)c3)ccc21 (stereo not given),0%,2%,0%,-7%
CC1CCN(CC(=O)Nc2ccc(S(=O)(=O)N3C(C)CCCC3C)cc2)CC1 (stereo not given),·,?,0%,15µM*
Cc1nc(NC2CCCCC2)c2nnn(Cc3ccccc3Cl)c2n1,·,?,-5%,?
COc1cc(CN2CCc3ccccc3C2)ccc1O,-2%,0.92µM*,2%,0.46µM*
C[N+]1(CC(=O)c2ccc(F)cc2)CCc2ccccc2C1 (stereo not given),·,-11%,0%,-21%
CCOC(=O)C(C)N1C(=O)S/C(=C\c2ccc(-c3ccccc3C(=O)O)o2)C1=O (stereo not given),·,2%,-2%,-2%
